POLB inh – blocks human DNA polymerase beta activity | Pol beta primer extension/strand displacement, fluorescence kinetic | hit rate 1.3% among 340,000 | AID 485314 | Potency, µM (titrated, usually from 114 µM), for the others: at the highest dose activity change, negative = inhibition, actives largely listed as inhibitors | P06746; also: % is scaled to controls: 0 for no effect and ±100 for the full control effect
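Preincubation: enzyme (10 nM) with compound, 15 min, RT. Reaction: substrate added to 50 nM final. Reads: 0 and 10 min. Analysis: normalized, Hill fit.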
Pol eta inh-1 – blocks human DNA polymerase eta activity | Q9Y253 | recombinant Pol eta, fluorescent DNA replication assay | Potency, µM (titrated, usually from 114 µM), for inactives: top-dose activity change, negative = inhibition, hits mostly inhibitors | hit rate 1.2% among 390,000; also: % is scaled to controls: 0 for no effect and ±100 for the full control effect
Target sequence (Q9Y253 whole entry, looked up): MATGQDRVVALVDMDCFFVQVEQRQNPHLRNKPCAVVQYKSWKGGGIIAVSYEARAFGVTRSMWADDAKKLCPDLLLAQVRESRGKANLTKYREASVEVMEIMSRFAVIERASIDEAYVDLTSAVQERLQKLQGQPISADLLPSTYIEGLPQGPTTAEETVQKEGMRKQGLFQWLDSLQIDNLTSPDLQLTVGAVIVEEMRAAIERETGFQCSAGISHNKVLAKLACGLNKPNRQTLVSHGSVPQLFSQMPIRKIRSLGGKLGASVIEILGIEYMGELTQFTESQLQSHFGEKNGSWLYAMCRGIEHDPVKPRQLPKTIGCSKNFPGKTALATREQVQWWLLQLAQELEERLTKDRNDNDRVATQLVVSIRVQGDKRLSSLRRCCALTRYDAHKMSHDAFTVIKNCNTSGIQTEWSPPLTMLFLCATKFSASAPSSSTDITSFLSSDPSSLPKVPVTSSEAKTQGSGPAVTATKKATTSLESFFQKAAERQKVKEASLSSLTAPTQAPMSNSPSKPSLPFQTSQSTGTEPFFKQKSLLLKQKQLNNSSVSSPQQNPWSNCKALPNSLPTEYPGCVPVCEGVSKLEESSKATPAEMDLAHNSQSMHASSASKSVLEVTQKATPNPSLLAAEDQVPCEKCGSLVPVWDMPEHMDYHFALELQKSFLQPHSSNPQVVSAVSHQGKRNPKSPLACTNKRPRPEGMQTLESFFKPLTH
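Fluorescent replication assay: 50 nM final substrate added after a 15 min room-temperature compound preincubation with 10 nM enzyme. Signal taken at 0 min and again at 10 min.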
WRN inhibitor – inhibitors of human WRN helicase | Potency, µM (doses to about 114 µM), for inactives: at the highest dose activity change, negative = inhibition, most hits filed as inhibitors | WRN helicase unwinding, fluorescent forked duplex, kinetic | Q14191 | hit rate 0.46% among 360,000; also: % is scaled to controls: 0 for no effect and ±100 for the full control effect; nearly all actives have a fitted effect of over 55% in size
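Kinetic fluorescence helicase assay: unwinding of a quenched forked DNA duplex (100 nM final) with 2 mM ATP final raises red fluorescence (525/598 nm). Compounds sat 15 min at room temperature with 20 nM WRN beforehand.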
FEN1 inh-1 – human FEN1 inhibition; P39748; Recombinant FEN1 flap cleavage, fluorescence, 15 min; Potency, µM (titrated, usually from 114 µM), for inactives: at the top dose activity change, negative = inhibition, usual class: inhibitors; hit rate 0.35% among 390,000; also: % is scaled to controls: 0 for no effect and ±100 for the full control effect; nearly all actives have a fitted effect of over 65% in size
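FEN1 at 10 nM preincubated with compounds 15 min at room temperature, then flap DNA substrate added at 50 nM final. Signal read at 0 and 15 min; concentration-response fitted with four-parameter Hill equation.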
Pol kappa inh-1 – blocks human DNA polymerase kappa activity | Q9UBT6 | purified Pol kappa, fluorescent DNA synthesis assay, 10 min | Potency, µM (doses to about 107 µM), without a hit: at the top dose activity, negative = inhibition, usual class: inhibitors | hit rate 0.53% among 400,000 | AID 588579; also: % is scaled to controls: 0 for no effect and ±100 for the full control effect
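Readout: fluorescence, taken kinetically at 0 and 10 min. Conditions: 10 nM Pol kappa, 15 min RT compound preincubation, 50 nM substrate final. Controls: enzyme-free buffer wells.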
POLI inh – DNA polymerase iota (human) inhibition. Potency, µM (doses to about 115 µM), without a hit: top-dose activity, negative = inhibition, usual class: inhibitors. Pol iota fluorescent replication assay, 10 min. hit rate 1% among 390,000. Q9UNA4
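Pol iota at 10 nM preincubated 15 min with compounds at room temperature; reaction started with fluorescent substrate, 50 nM final. Fluorescence read kinetically at 0 and 10 min; buffer-only wells as negative control.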
TbPGK inh – blocks T. brucei phosphoglycerate kinase; shares compounds with Pol kappa inh-1; TbPGK coupled GAPDH assay, Kinase-Glo luminescence; Potency, µM (doses to about 57.5 µM), for the others: at the highest dose activity change, negative = inhibition, hits mostly inhibitors; hit rate 79% among 500; AID 686980; also: % is scaled to controls: 0 for no effect and ±100 for the full control effect; nearly all actives have a fitted effect of over 65% in size
POLI cherry-pick – Human Pol iota inhibitor confirmatory assay; shares compounds with Pol kappa inh-1; Pol iota primer extension, TAMRA/BHQ fluorescence; Potency, µM, usual class: inhibitors; hit rate 77% among 1,500; AID 720496
Pol kappa inh-2 – Pol kappa (human) inhibition, cherry-pick confirmation; shares compounds with Pol eta inh-1; purified Pol-kappa, fluorescent strand-displacement substrate; Potency, µM, most hits filed as inhibitors; hit rate 76% among 920; AID 720501
Pol eta inh-2 – Pol eta (human) inhibition, cherry-pick confirmation; shares compounds with Pol eta inh-1; Pol eta primer extension, TAMRA/BHQ fluorescence, 10 min; Potency, µM, most hits filed as inhibitors; hit rate 64% among 2,600; AID 720502
FEN1 inh-2 – confirmation of human FEN1 inhibitors. Potency, µM, most hits filed as inhibitors. FEN1 flap cleavage, TAMRA/BHQ2 fluorogenic DNA substrate. hit rate 79% among 880. shares compounds with FEN1 inh-1; also: nearly all actives have a fitted effect of over 60% in size
Numbers without * were called inactive; ? = inconclusive; . = no result shown; [ ] = remark or other dose. Only some compounds are listed: those with a hit (about 2.4% of all), similar ones and a draw of the others. Calls follow the shape of the dose curve; as a rule, active = well fitted curve in the direction sought with a large enough effect; inconclusive = small, poorly fitted or top-dose-only effect, or another doubt; inactive = no such curve, though single readings can be large; an effect the other way counts as inactive or inconclusive. Potency is read from the fitted curve at half-maximal effect.

SMILES	POLB inh	Pol eta inh-1	WRN inhibitor	FEN1 inh-1	Pol kappa inh-1	POLI inh	POLI cherry-pick	Pol eta inh-2	FEN1 inh-2	others
O=C(O)c1ccc(-n2cccc2/C=C2/NC(=O)N(c3cccc(Cl)c3)C2=O)cc1	2.2µM*	3.5µM*	?	40µM*	16µM*	2µM*	3.4*	9.5*	67*	TbPGK inh=5.8µM*
COc1ccc(C(=O)N2CCC(c3nc(-c4ccc(S(=O)(=O)N5CCCC5)cc4)no3)CC2)cc1	9%	-27%	.	13%	-14%	30%	.	.	.
CCOC(=O)C1=C(Nc2ccccc2)CSC1	.	-16%	4%	.	.	.	.	.	.
COc1cc(Cl)c(C)cc1NC(=O)CSc1ncc(S(=O)(=O)c2ccc(C(C)(C)C)cc2)c(=O)[nH]1	10µM*	10µM*	.	?	?	?	21*	30*	48*	TbPGK inh=21µM*
COC(=O)c1ccc(NC(=O)CN2C(=O)c3cccc4cccc2c34)cc1	3%	-14%	.	-5%	-15%	19%	.	.	.
COc1ccc(OC)c(C(=O)N(C[C@H]2CC[C@@H]([C@@H]3CC[C@H](CO)O3)O2)C(C(=O)NC(C)(C)C)c2ccc(-c3ccccc3)cc2)c1 (some centres not stated)	.	-10%	-6%	2%	-11%	4%	.	.	.
COC(=O)c1ccccc1NC(=O)CSc1nc(O)c(-c2ccccc2)c(=O)[nH]1	?	?	-2%[11.6 µM]	5%	-19%	84%	.	.	.
COc1ccc(-c2onc(C)c2C)cc1S(=O)(=O)NC1CCC(C)CC1 (configuration not stated)	-12%	-17%	.	3%	-10%	9%	.	.	.
COc1cccc(/C=N/N2C(=O)CSC2=S)c1O	?	-9%	?	-25%	?	?	.	?	.
O=C1CC(=O)NC(SCC(=O)Nc2ccccc2[N+](=O)[O-])=N1	?	5.6µM*	40µM*	?	40µM*	2.8µM*	12*	6*	?	TbPGK inh=10µM*
N#CC(C#N)=C(N)/C(C#N)=C/c1cc(O)c(O)c(O)c1	.	?	?	8.9µM*	0.79µM*	?	47*	.	19*
COC(=O)c1ccccc1NC(=O)Cn1c(=O)n(CCC(=O)NCc2ccccc2OC)c(=O)c2ccccc21	21%	-1%	.	-2%	-2%	-9%	.	.	.
CCCCC(=O)Nc1sc2c(c1-c1nc3ccccc3s1)CCN(C(C)C)C2	.	.	.	.	.	.	?	.	34*	Pol kappa inh-2=11*
O=c1c(=O)n(O)c2ccccc2n1O	9%	-6%	3%	0.79µM*	1%	-26%	?	.	1.3*
O=C(O)c1cccc(-c2ccc(/C=N/n3cnnc3)o2)c1	?	?	-5%	14%	-21%	-3%	.	.	.
Cn1c(N)c(C(=O)COC(=O)c2cc(-c3ccco3)nc3ccccc23)c(=O)n(C)c1=O	16µM*	7.9µM*	28µM*	40µM*	?	7.1µM*	24*	19*	67*
COc1ccc2c(c1)c(=O)c(C(=O)c1ccc(F)cc1)cn2CC(=O)Nc1ccc2c(c1)OCO2	7%	-16%	.	5%	4%	22%	.	.	.
O=S(=O)(O)c1ccc(N=Nc2ccccc2)cc1	?	-10%	-10%	13%	-6%	4%	.	.	.
N#Cc1c(-c2ccco2)cc(-c2ccccc2)[nH]c1=O	?	-17%	-26%[11.6 µM]	-31%	?	10µM*	42*	27*	76*	Pol kappa inh-2=12*
Cc1cccc(NC(=O)CN2C(=O)N/C(=C\c3ccc(-c4cccc(C(=O)O)c4)o3)C2=O)c1	?	?	?	?	?	?	67*	27*	76*
Fc1cc(F)c2nc(Nc3nc4cc5c(cc4s3)OCO5)sc2c1	?	2.8µM*	28µM*	?	?	?	?	.	43*
COc1ccc(S(=O)(=O)Cc2ccc(C(=O)N3CCN(Cc4ccccc4)CC3)o2)cc1	-20%	-16%	1%	-5%	0%	18%	.	.	.
Cc1nn(-c2ccc(N3CCOCC3)nn2)c(C)c1CCC(=O)NCc1ccc(Cl)cc1	7%	-5%	.	15%	-1%	19%	.	.	.
O=C(c1ccc(-c2cccc([N+](=O)[O-])c2)o1)N1CCN(c2ccc([N+](=O)[O-])cc2)CC1	.	-4%	-7%	-11%	-7%	21%	.	.	.
O=C(O)C1OC(Oc2cc3oc(-c4ccccc4)cc(=O)c3c(O)c2O)C(O)C(O)C1O (configuration not stated)	50µM*	-16%	6%	50µM*	79µM*	10µM*	21*	.	34*
Cc1ccc(C(=O)Nc2nnc(CC(=O)N/N=C/c3ccc(O)c(O)c3)s2)cc1	3.5µM*	3.5µM*	20µM*	11µM*	?	?	9.5*	17*	38*	TbPGK inh=4.1µM*
Cc1ccc(NC(=O)CN2C(=O)N/C(=C\c3cccn3-c3ccc(C(=O)NC#N)cc3)C2=O)cc1	.	.	.	.	.	.	38*	43*	30*
COc1ccc(-c2cc3ccccc3oc2=O)cc1NC(=O)c1ccc(Br)o1	?	11µM*	-10%[11.6 µM]	10%	8%	?	?	.	.
O=C1c2ccccc2C(c2nnnn2-c2ccc3c(c2)OCCO3)N1CCCN1CCOCC1 (configuration not stated)	.	.	7%	.	.	.	.	.	.
COc1ccc([C@]23Cc4cc(OC)c(OC)cc4C(O2)c2c(cc(C)n(Cc4ccccc4)c2=O)O3)cc1	-6%[22.9 µM]	.	.	.	.	.	.	.	.

Source: PubChem BioAssay (National Center for Advancing Translational Sciences (NCATS))
